Pf Dd2 inh: qHTS Primary assay for Inhibitors of Plasmodium falciparum Dd2 growth in vitro; P. falciparum Dd2 growth, SYBR Green, 72 h; Potency, µM (doses to about 28.9 µM), without a hit: at the highest dose activity, negative = inhibition, hits mostly inhibitors; 4.3% of 120,000 active; active = well fitted inhibition curve with a large enough effect;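 also: plate controls were DMSO vehicle for no effect and reference drug for full effect; nearly all actives have a fitted effect of over 65% in size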
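Readout: SYBR Green fluorescence, 485 nm excitation, 535 nm emission, after ~16 h lysis at 37C. Before that, Dd2-infected red cells (2.5% hematocrit) grew 72 h with compound, 29 uM top final concentration.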
Starred values were filed as active, the others as inactive; i = inactive; [ ] = dose if it differs, or a comment. Only a selection was taken, and hits are over-represented in it overall. Potency is read from the fitted curve at half-maximal effect.

SMILES	Pf Dd2 inh
Cn1nccc1C(=O)N1C[C@@H](Oc2cccnc2)C[C@H]1C(=O)N1CCCC1	i
COc1ccc(C(=O)c2cn(CC(=O)Nc3cc(OC)cc(OC)c3)c3ccc(OC)cc3c2=O)cc1	-2%
C[C@@H]1CN(C2CCN(Cc3cnn(C)c3C3CC3)CC2)C[C@H](C)O1	1%
COCCN1CCC(N2CCN(C(=O)C3CCCCC3)CC2)C1=O (stereo not given)	-13%
CCOc1ccccc1NC(=O)Nc1ccc2nc(N3CCN(C)CC3)cc(C)c2c1	0.45µM*
Cc1ccc(-c2nnc(Nc3ccc(Br)cc3)c3ccccc23)cc1S(=O)(=O)N1CCN(C)CC1	5.6µM*
CNC1CCc2nn(CC3CC3)c(=O)n2CC1 (stereo not given)	32%
Cc1nc2ccc(C(=O)N[C@@H]3CCOC[C@H]3Oc3ccccn3)cc2s1	-6%
CN1CC2(CCCN(Cc3cc4ccccc4o3)C2)OC1=O (stereo not given)	9%
Cc1cccc(C)c1OCCCCn1c(C2CC(=O)N(c3ccc(F)cc3)C2)nc2ccccc21 (stereo not given)	i
O=C(NCCc1ccccn1)c1ccc(-c2nnc3ccc(NC(=O)C4CCC4)cn23)cc1	0.56µM*
COC[C@@H]1CN(C(=O)Cc2cccc(OC)c2)C[C@H]1c1nc(C)no1	14%
CCCN1C(=O)C(CC(=O)N2CCCCCC2)Sc2ncccc21 (stereo not given)	-7%
COCCNC(=O)c1cc2c(=O)[nH]c(-c3ccccc3)cn2n1	-6%
COc1cc(CNC(=O)c2nc(C(O)c3ccccn3)oc2C)cc(OC)c1 (stereo not given)	-3%[44.1 µM]
COc1ccc(NC(=O)c2ccc3c(c2)N(C)C2CCCCCN2C3=O)cc1F (stereo not given)	i
Cc1nn(-c2ccc(C(C)(C)C)cc2)c(C)c1[C@@H]1C=C[C@@H](NC(=O)CCC(=O)O)C1	-18%[44.1 µM]
O=C(Cn1ccc(=O)[nH]c1=O)N1CCC2(CCCN(C3CCCC3)C2=O)C1 (stereo not given)	8%
COc1cc(C)ccc1OCCSc1nc2ccc(NC(=O)c3ccco3)cc2s1	4.5µM*
O=C(CC1=C2CCCCC2N(Cc2ccccc2)C1=O)NC1CC1 (stereo not given)	-3%
O=C(CC(c1cccc2c1OCO2)c1c[nH]c2ccccc12)NCc1ccccc1 (stereo not given)	i
O=C(CN1C(=O)C2(SCC(=O)N2c2ccc(F)c(F)c2)c2ccccc21)Nc1ccccc1F (stereo not given)	13µM*
c1ccc(C(CCn2cncn2)n2ccnc2-c2cc3n(n2)CCNC3)cc1 (stereo not given)	0%
CN1C(=O)C2(CCN(S(=O)(=O)c3ccc(F)cc3)C2)c2ccccc21 (stereo not given)	-29%
CCOc1ccccc1NC(=O)c1sc2nc(C)cc(C)c2c1N	-11%
SMILES	Pf Dd2 inh
CSCc1ccc(C(=O)N2CCOCC(O)(CN3CCCC3)C2)o1 (stereo not given)	-24%
CN(Cc1ccc(-n2cccn2)cc1)Cc1nc(Cc2cccc(F)c2)no1	5%
CN1CCCCCC(O)c2cc(C(=O)NCCCN3CCCC3=O)ccc21 (stereo not given)	i
O=Cc1cccc(-c2ccccc2F)c1	2%[76.6 µM]
CC(=O)NCC(=O)N1Cc2ccccc2CC2(CCN(CC3CCNC3)CC2)C1 (stereo not given)	9%
O=C([C@@H]1C[C@H](F)CN1S(=O)(=O)c1ccc(F)cc1)N1CCc2ccccc2C1	-3%
CCN(CC)C(=O)c1cc2c(n1C)CCN(Cc1ccc(F)cc1)C2	8.9µM*
COc1ccc(-c2cc(N3CCC(NC(=O)COc4ccccc4C)CC3)n[nH]2)cc1	-13%
Cc1sc2c(c1C)c(=O)n(Cc1ccccc1)c(=O)n2Cc1ccc(F)cc1	46%
CC(C)n1c(C2CCN(C(=O)c3n[nH]c4ccccc34)CC2)nn(C)c1=O	-18%
Fc1ccc(CCNc2nccc(-c3cccnc3)n2)cc1	-27%
COc1ccc(CC(=O)NC2CCN(c3cc(-c4ccc(F)cc4)[nH]n3)C2)cc1 (stereo not given)	-10%
COc1ccc(-n2ncc3c2CC(C)(C)CC3NC(=O)c2cc(C)[nH]n2)cc1 (stereo not given)	-12%
Cc1nc(CCC(=O)N2CCCC(c3nccn3CCCN(C)C)C2)n[nH]1 (stereo not given)	-16%
COCCN1Cc2ccc(Nc3cccnc3)nc2C(C)(C(=O)Nc2cccc(F)c2)C1 (stereo not given)	8.9µM*
COc1ccc(OC)c(NC(=O)N2CCC(OC3CCN(S(C)(=O)=O)CC3)CC2)c1	-2%
COc1cccc(CN2CC3(CCN(C(=O)CSC(C)C)CC3)CC2=O)c1	-3%
CC(C)NC(=O)N1CCC2(CC1)CN(C(=O)c1ccnc(N)c1)Cc1ccccc1O2	7%
COCCCNC(=O)N1CCCC(c2nc(C(C)C)no2)CCNC(=O)CC1 (stereo not given)	7%
COc1ccc(-c2cn3cc(C(=O)N4CCCC4)nc3c(=O)n2CC2CC2)c(F)c1	8.9µM*
CCCCCNC(=O)CC(c1cccc(OC)c1OC)c1c[nH]c2c(CC)cccc12 (stereo not given)	-21%
